Measured values taken from PubChem BioAssay AID652023 (National Center for Advancing Translational Sciences (NCATS), 2013).
This is one part of the list. Results filed as inconclusive are left out. Activity calls are given as the source filed them. Calls come from the whole dose curve; as a rule, active = well fitted inhibition curve with a large enough effect; inconclusive = small, poorly fitted or top-dose-only effect; inactive = flat fitted curve, though single readings scatter.

Biological target: Thioredoxin reductase 1, cytoplasmic (Rattus norvegicus) (UniProt O89049)
Assay: qHTS Assay for Inhibitors of Mammalian Selenoprotein Thioredoxin Reductase 1 (TrxR1): Hit Validation in Primary Screen
Settings: recombinant TrxR1, NADPH fluorescence consumption, selenite substrate
Excerpt: The selenoprotein thioredoxin reductase (TrxR; EC 1.8.1.9) is a FAD containing homodimeric pyridine nucleotide-disulfide oxidoreductase with many cellular roles. Together with NADPH and its prime substrate thioredoxin (Trx), the enzyme forms the core of the Trx system. The mammalian Trx system exerts a wide spectrum of functions including redox regulation, antioxidant defense, regulation of transcription factors as well as support of cell growth and replication. Many of these functions involve the reduction of Trx, which may subsequently reduce a number of different substrates including ribonucleotide reductase, peroxiredoxins or NFkB. […]
Assay protocol: 2 uL of reagents (buffer in column 4 as negative control and 90 nM rTrxR1 in columns 1-3 and 5-48) were dispensed into Greiner black solid-bottom 1,536-well assay plates, followed by 1 uL of NADPH (400 uM final concentration) to each well. […] The plate was immediately transferred to a ViewLux high-throughput CCD imager (PerkinElmer), wherein kinetic measurements of NADPH fluorescence (Ex 340 nm, Em 450 nm) were acquired (8 minute kinetic read). Read 1 was utilized to assess the capacity of a compound to serve as an rTrxR1 substrate, i.e. a decrease in NADPH fluorescence compared to the no-compound background is an indication of a substrate behavior for that particular compound. […]

Thioredoxin reductase 1, cytoplasmic (Rattus norvegicus), sequence (O89049 whole entry, looked up): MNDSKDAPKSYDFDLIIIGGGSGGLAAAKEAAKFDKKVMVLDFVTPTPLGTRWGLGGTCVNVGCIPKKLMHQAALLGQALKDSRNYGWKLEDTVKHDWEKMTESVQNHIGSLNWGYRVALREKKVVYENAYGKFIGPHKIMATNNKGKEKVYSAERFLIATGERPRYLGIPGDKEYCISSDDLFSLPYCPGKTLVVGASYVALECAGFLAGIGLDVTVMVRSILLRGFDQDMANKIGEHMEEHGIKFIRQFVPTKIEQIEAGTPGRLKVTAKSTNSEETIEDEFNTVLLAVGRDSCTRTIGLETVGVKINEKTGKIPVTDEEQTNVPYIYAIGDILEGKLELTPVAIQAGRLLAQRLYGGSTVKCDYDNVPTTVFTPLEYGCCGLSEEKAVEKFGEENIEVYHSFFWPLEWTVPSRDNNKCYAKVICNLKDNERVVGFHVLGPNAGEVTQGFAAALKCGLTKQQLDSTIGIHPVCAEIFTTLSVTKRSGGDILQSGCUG

In the case of `COc1ccc(-c2nc(CS(=O)CC(=O)N3CCC4(CC3)OCCO4)c(C)o2)cc1` (stereo unspecified), the Potency is reported as 7.52 µM (active).
